# Laboratory results reported in PubChem BioAssay (NCATS).
# Records with an inconclusive call do not appear. A call without a number means that no potency is given here. Unmarked numbers belong to inactive results. Activity calls are given as the source filed them. Calls follow the shape of the dose curve; as a rule, active = well fitted cell-killing curve with a large enough effect; inconclusive = small, poorly fitted or top-dose-only effect, or effect the other way; inactive = no such curve, though single readings can be large or run the other way.
# Key:
# [1] = Quantitative High-Throughput drug screen in 47 multiple myeloma cell lines against the NCATS MIPE library collection: FR4_PLB cell viability assay (AID 1918924; also: nearly all actives have a fitted effect of over 35% in size)
# Method in brief: (§1)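 Luminescent ATP measurement with CellTiter-Glo gives viability, scaled between DMSO-only wells (100%) and media-only wells (0%). Cells, 500 per well, faced library compounds for 48 hours at 37C.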
# [2] = Quantitative High-Throughput drug screen in 47 multiple myeloma cell lines against the NCATS MIPE library collection: Delta47_JCRB cell viability assay (AID 1918925; also: nearly all actives have a fitted effect of over 45% in size)
# Method in brief: (§2)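 Approved and investigational drugs from MIPE 4.0 were added by pin tool to 500 cells per well. After 48 hours at 37C, ATP-based CellTiter-Glo luminescence indicated remaining viability.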
# [3] = Quantitative High-Throughput drug screen in 47 multiple myeloma cell lines against the NCATS MIPE library collection: EJM_DSMZ cell viability assay (AID 1918926; also: nearly all actives have a fitted effect of over 30% in size)
# Method in brief: as §2
# [4] = Quantitative High-Throughput drug screen in 47 multiple myeloma cell lines against the NCATS MIPE library collection: ARP1_JJKsccF8 cell viability assay (AID 1918928; also: nearly all actives have a fitted effect of over 40% in size)
# Method in brief: (§3)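 ATP readout (CellTiter-Glo), 48 h drug incubation, 37 °C/5% CO2, 500 cells per well; normalisation to DMSO (100%) and media-only (0%) controls.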
# [5] = Quantitative High-Throughput drug screen in 47 multiple myeloma cell lines against the NCATS MIPE library collection: ARD_JJKsccE7 cell viability assay (AID 1918929)
# Method in brief: as §2
# [6] = Quantitative High-Throughput drug screen in 47 multiple myeloma cell lines against the NCATS MIPE library collection: Karpas620_DSMZ cell viability assay (AID 1918959); also: nearly all actives have a fitted effect of over 30% in size
# Method in brief: as §1
# [7] = Quantitative High-Throughput drug screen in 47 multiple myeloma cell lines against the NCATS MIPE library collection: KMM1_JCRB cell viability assay (AID 1918960); also: nearly all actives have a fitted effect of over 30% in size
# Method in brief: as §3
# [8] = Quantitative High-Throughput drug screen in 47 multiple myeloma cell lines against the NCATS MIPE library collection: AMO1_DSMZ cell viability assay (AID 1918927; also: nearly all actives have a fitted effect of over 30% in size)
# Method in brief: as §2
# Potency is read from the fitted curve at half-maximal effect.
SMILES,Potency [1],Potency [2],Potency [3],Potency [4],Potency [5],Potency [6],Potency [7],Potency [8]
O=[N+]([O-])c1cn2c(n1)OC[C@@H](OCc1ccc(OC(F)(F)F)cc1)C2,inactive,inactive,inactive,inactive,inactive,inactive,inactive,–
CC(=O)O[C@]1(C(C)=O)CC[C@H]2[C@@H]3C=C(C)C4=CC(=O)CC[C@]4(C)[C@@H]3CC[C@@]21C,inactive,8330 nM (active),inactive,–,–,14800 nM (active),–,8330 nM (active)
NC(=O)c1ncn([C@@H]2O[C@H](CO)[C@@H](O)[C@@H]2O)c1O,18700 nM (active),inactive,inactive,13200 nM (active),inactive,inactive,inactive,–
C=CC1=C(C(=O)O)N2C(=O)[C@@H](NC(=O)C(=NO)c3csc(N)n3)[C@H]2SC1,inactive,inactive,inactive,inactive,–,inactive,inactive,–
O=C(O)CCCCC(CCSCc1ccccc1)SCc1ccccc1 (centres undefined),inactive,inactive,inactive,inactive,18700 nM (active),–,13200 nM (active),–
CC[C@@]1([C@@H]2O[C@@H]([C@H]3O[C@@](O)(CO)[C@H](C)C[C@H]3C)C[C@H]2C)CC[C@H]([C@]2(C)CC[C@]3(C[C@H](O)[C@@H](C)[C@@H]([C@@H](C)[C@@H](OC)[C@H](C)C(=O)O)O3)O2)O1,812 nM (active),457 nM (active),2040 nM (active),–,911 nM (active),–,–,57.5 nM (active)
CC(=O)OCC(=O)[C@@]12N=C(C)O[C@H]1C[C@H]1[C@@H]3CCC4=CC(=O)C=C[C@]4(C)[C@@H]3[C@@H](O)C[C@@]12C,inactive,inactive,inactive,inactive,1050 nM (active),inactive,–,–
C=CC(=O)Nc1cccc(Nc2nc(NC3CCC(N(C)C)CC3)nc3c2ncn3C(C)C)c1 (centres undefined),235 nM (active),235 nM (active),8.3 nM (active),743 nM (active),10.5 nM (active),–,–,–
COc1cccc2c1C(=O)c1c(O)c3c(c(O)c1C2=O)C[C@@](O)(C(=O)CO)C[C@@H]3O[C@H]1C[C@H](N)[C@H](OC2CCCCO2)[C@H](C)O1 (some centres undefined),3720 nM (active),833 nM (active),2350 nM (active),–,inactive,inactive,inactive,inactive
Nc1nc2c(c(=O)[nH]1)N(C=O)[C@H](CNc1ccc(C(=O)N[C@@H](CCC(=O)O)C(=O)O)cc1)CN2,inactive,inactive,inactive,inactive,–,inactive,inactive,–
COc1cc([C@@H]2c3cc4c(cc3[C@@H](O[C@@H]3O[C@@H]5CO[C@@H](c6cccs6)O[C@@H]5[C@H](O)[C@@H]3O)[C@H]3COC(=O)[C@H]23)OCO4)cc(OC)c1O,16600 nM (active),935 nM (active),2350 nM (active),209 nM (active),–,2960 nM (active),743 nM (active),–
CCOC(=O)C=C[C@H](C[C@@H]1CCNC1=O)NC(=O)[C@@H](CC(=O)[C@@H](NC(=O)c1cc(C)on1)C(C)C)Cc1ccc(F)cc1,inactive,inactive,inactive,inactive,inactive,inactive,inactive,–
CC(=O)O[C@@]12CO[C@H]1C[C@H](O)[C@@]1(C)C(=O)[C@H](O)C3=C(C)[C@@H](OC(=O)C(O)[C@@H](NC(=O)OC(C)(C)C)c4ccccc4)C[C@@](O)([C@@H](OC(=O)c4ccccc4)[C@@H]21)C3(C)C (some centres undefined),inactive,inactive,inactive,inactive,inactive,–,inactive,–
C[C@H]1C[C@H]2[C@@H]3CCC4=CC(=O)C=C[C@]4(C)[C@@H]3C(=O)C[C@]2(C)[C@@]1(O)C(=O)CO,inactive,inactive,inactive,–,inactive,inactive,inactive,inactive
Cc1cnc(NC(=O)Nc2cc(Br)c(C)cc2OC[C@@H]2CNCCO2)cn1,590 nM (active),5260 nM (active),3720 nM (active),–,1180 nM (active),–,–,–
N#CC(=Cc1ccc(O)c(O)c1)C(=O)NCc1ccccc1,5260 nM (active),1660 nM (active),14800 nM (active),–,–,inactive,–,inactive
COc1cccc2c1C(=O)c1c(O)c3c(c(O)c1C2=O)C[C@@](O)(C(=O)CO)C[C@H]3O[C@H]1C[C@H](N)[C@H](O)[C@H](C)O1,264 nM (active),148 nM (active),209 nM (active),–,2960 nM (active),1050 nM (active),1870 nM (active),1050 nM (active)
CCOC(=O)N1CCN([N+]([O-])=NOc2ccc([N+](=O)[O-])cc2[N+](=O)[O-])CC1,5900 nM (active),1480 nM (active),2640 nM (active),–,5900 nM (active),5260 nM (active),10500 nM (active),–
NC(=O)Nc1sc(-c2ccc(F)cc2)cc1C(N)=O,2350 nM (active),187 nM (active),–,2960 nM (active),296 nM (active),1480 nM (active),–,132 nM (active)
